Inconclusive results are not listed. The source made the active and inactive calls. The call rests on the fitted dose curve; in most records, active means well fitted cell-killing curve with a large enough effect; inconclusive means small, poorly fitted or top-dose-only effect, or effect the other way; inactive means flat fitted curve, though single readings scatter. *1 amine or outer side, *2 acyl side, *3 side chain or, on linkers, in order; H or OH if unused. Where a SMILES comes first, the peptide text is derived from it. Bridges are numbered along the chain shown (N, C = ends). [ ]: non-standard residue; d: D form. X6 = O=C(CCC[*:2])[*:1]
Assays:
Assay in all cases: Primary qHTS to identify gynecologic anti-cancer compounds using libraries of approved drugs and bioactive compounds (AID 1345084); further: nearly all actives have a fitted effect of over 55% in size
Details in all cases: Gynecologic cancer cell panel viability, ATPlite luminescence, 48 h; series mostly up to 57.5 µM
SKOV3 = test system: SKOV3
Method in brief: (§1)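 In this quantitative HTS, cell killing is estimated from loss of ATP-dependent luciferase light. Cells see five compound concentrations over a 48 h exposure.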

Tov-21-G = test system: Tov-21-G
Method in brief: as §1

Tov112D = test system: Tov112D
Method in brief: as §1
On the % scale 0 is the no-effect control and ±100 the full control effect.

C=C1CC[C@H]2[C@@](C)(CCC(O)[C@@]2(C)CO)[C@@H]1C/C=C(/C(=O)O)C(O)CO (some centres not stated)
inactive: Potency (SKOV3) | Potency (Tov-21-G) | Potency (Tov112D)

C=C(C(=O)O)C1CCC(C)C2CCC(=O)OC2(C)C1 (configuration not stated)
inactive: Potency (SKOV3) | Potency (Tov-21-G) | Potency (Tov112D)

CC(=O)OC[C@@]12[C@@H](OC(C)=O)C[C@@H](C)[C@](C)([C@@H]3C[C@H]4C=CO[C@H]4O3)[C@H]1CCC[C@]21CO1
inactive: Potency (SKOV3) | Potency (Tov-21-G) | Potency (Tov112D)

O=C(OCc1cccc(O)c1O[C@@H]1O[C@H](CO)[C@@H](O)[C@H](O)[C@H]1O)C1(O)C(=O)C2C=CC1C1C=CC(=O)C(O)(C(=O)OCc3cccc(O)c3O[C@@H]3O[C@H](CO)[C@@H](O)[C@H](O)[C@H]3O)C21 (some centres not stated)
inactive: activity change, negative = cytotoxicity (SKOV3) 4.95% [at 11.6 µM] | activity change, negative = cytotoxicity (Tov-21-G) 1.57% [at 11.6 µM] | activity change, negative = cytotoxicity (Tov112D) 2.56% [at 11.6 µM]

CC(=O)N[C@H](Cc1ccc(O)cc1)C(=O)N[C@H](CCCN=C(N)N)C(=O)N[C@H](Cc1ccccc1)C(N)=O (Ac-[dY]-[dR]-[dF]-NH2)
inactive: Potency (SKOV3) | Potency (Tov-21-G) | Potency (Tov112D)

COC(=O)C1(Cc2ccc(O)cc2)OC(=O)C(OC)=C1c1ccc(O)cc1 (configuration not stated)
inactive: Potency (SKOV3) | Potency (Tov-21-G) | Potency (Tov112D)

CC(=O)O[C@H]1[C@H](C)[C@@H](O)[C@H]2[C@@H]1C=C(C(=O)O)[C@H]1C[C@@H]3[C@H]([C@H]21)[C@H]1C(=O)O[C@@H]2CC[C@@]3(C)O[C@]1(O)[C@@H]2C
inactive: Potency (SKOV3) | Potency (Tov-21-G) | Potency (Tov112D)

COC1C2=C(COC2=O)C2(C)CCCC(C)(CO)C2C1OC(=O)c1ccccc1 (configuration not stated)
inactive: Potency (SKOV3) | Potency (Tov-21-G) | Potency (Tov112D)

Cn1ccnc1CCOC(c1cc2nccc(C(=O)O)c2[nH]1)c1ccccc1Cl (configuration not stated)
inactive: Potency (SKOV3) | Potency (Tov-21-G) | Potency (Tov112D)

OC[C@H]1O[C@@H](Oc2ccc3c(c2)OC[C@H]2c4cc5c(cc4O[C@@H]32)OCO5)[C@H](O)[C@@H](O)[C@@H]1O
inactive: Potency (SKOV3) | Potency (Tov-21-G) | Potency (Tov112D)

CC[C@H](C)[C@@H]1NC(=O)[C@H](Cc2ccc(OC)cc2)NC(=O)CCCSC[C@@H](C(=O)N2CCC[C@H]2C(=O)N[C@@H](CC(C)C)C(=O)NCC(N)=O)NC(=O)[C@H](CC(N)=O)NC(=O)[C@H](CCC(N)=O)NC1=O (Y(Me)IQNCPLG-NH2; linker N-5 via X6)
inactive: Potency (SKOV3) | Potency (Tov-21-G) | Potency (Tov112D)

O=C1NCc2nc3ccccc3c(=O)n2C1Cc1c[nH]c2ccccc12 (configuration not stated)
inactive: Potency (SKOV3) | Potency (Tov-21-G) | Potency (Tov112D)

COC1CC(=O)C23C(=O)NC(CC(C)C)C2C(C)C(C)=CC3/C=C(\C)CCC1O (configuration not stated)
inactive: Potency (SKOV3) | Potency (Tov-21-G) | Potency (Tov112D)

COC1=Cc2c(nc3n(c2=O)C(C)C(=O)NC3(O)C(C)C)OC=C1 (configuration not stated)
inactive: Potency (SKOV3) | Potency (Tov-21-G) | Potency (Tov112D)

C=C1CCC[C@]2(C)C[C@]3(O)OC(=O)C(C)=C3C[C@@H]12
inactive: Potency (SKOV3) | Potency (Tov-21-G) | Potency (Tov112D)

CC1CC(O)C2(C)C(C(=O)O)=CCCC2C1(C)CCc1ccoc1 (configuration not stated)
inactive: Potency (SKOV3) | Potency (Tov-21-G) | Potency (Tov112D)

O=C(/C=C/c1ccc(O)cc1)OCC1=CC2OC(=O)C3=CO[C@@H](O[C@@H]4O[C@H](CO)[C@@H](O)[C@H](O)[C@H]4O)[C@H]1[C@@H]32 (some centres not stated)
inactive: Potency (SKOV3) | Potency (Tov-21-G) | Potency (Tov112D)

OC[C@H]1O[C@@H](OC(CCCCc2ccc(O)cc2)CCc2ccc(O)cc2)[C@H](O[C@@H]2OC[C@](O)(CO)[C@H]2O)[C@@H](O)[C@@H]1O (some centres not stated)
inactive: Potency (SKOV3) | Potency (Tov-21-G) | Potency (Tov112D)

c1nc(NC2CCCCCC2)c2cc(CNC[C@H]3CCCO3)sc2n1
inactive: Potency (SKOV3) | Potency (Tov-21-G) | Potency (Tov112D)

C=C1CCC2[C@@](C)(C=O)CCC[C@]2(C)[C@H]1CC/C(C)=C/CO (some centres not stated)
inactive: Potency (SKOV3) | Potency (Tov-21-G) | Potency (Tov112D)

COc1cc(COC2OC(CO)C(O)C(O)C2O)cc(OC)c1O (configuration not stated)
inactive: Potency (SKOV3) | Potency (Tov-21-G) | Potency (Tov112D)

COc1cc2c(cc1O)C1(OC)Cc3ccc4c(c3C1N(C)CC2)OCO4 (configuration not stated)
inactive: Potency (SKOV3) | Potency (Tov-21-G) | Potency (Tov112D)

C/C=C(\C)C(=O)OC[C@H]1O[C@H](O[C@H]2O[C@H](CO)[C@@H](OC(=O)/C(C)=C/C)[C@H](O)[C@H]2O[C@@H]2O[C@H](CO)[C@@H](O)[C@H](O)[C@H]2O)[C@H](O[C@@H]2O[C@H](CO)[C@@H](O)[C@H](O)[C@H]2O)[C@@H](O)[C@@H]1O
inactive: activity change, negative = cytotoxicity (SKOV3) 3.25% [at 11.6 µM] | activity change, negative = cytotoxicity (Tov-21-G) 22.3% [at 11.6 µM] | activity change, negative = cytotoxicity (Tov112D) 9.9% [at 11.6 µM]

O=C(/C=C/c1ccc(O)cc1)OC[C@H]1O[C@@H](OC(=O)/C=C/c2ccccc2)[C@H](O)[C@@H](O)[C@@H]1O
inactive: Potency (SKOV3) | Potency (Tov-21-G) | Potency (Tov112D)

Reference: PubChem BioAssay (NCATS)
